In the supplement of paper PMC3545927:
The list shows a part of the results. The hit rate among all sequences tested is not known here.

B1: FS-2931 (peptide)
chain: CARGDRFSEDAGNASASA
B2: FS-3014 (peptide)
chain: CARNTRSDEDAGNASASA
B3: FS-2950 (peptide)
chain: CARIIRSSEDAGNASASA
B4: FS-2147 (peptide)
chain: CARHTRSIFWAGNASASA
B5: FS-2417 (peptide)
chain: CARGRRKDDYAGNASASA
B6: HC357 (peptide)
chain: CAGHTVSGFVAGNASASA
B7: HC1571 (peptide)
chain: CARHTPVNSWAGNASASA
B8: FS-2681 (peptide)
chain: CARHTRSAEDAGNASASA
B9: FS-1897 (peptide)
chain: CARHTRSYDYAGNASASA
B10: FS-2805 (peptide)
chain: CARSIRDAEDAGNASASA
B11: HC1907 (peptide)
chain: CATTPCSGFWAGNASASA
B12: HC1853 (peptide)
chain: CATRPCSGSWAGNASASA
B13: HC945 (peptide)
chain: CADAHFLSQTAGNASASA
B14: HC1881 (peptide)
chain: CATTNCSGSWAGNASASA
B15: HC2132 (peptide)
chain: CAEEVVCCSMAGNASASA
B16: HC1651 (peptide)
chain: CAYHSVSHARAGNASASA
B17: HC1772 (peptide)
chain: CAMEECSQHEAGNASASA
B18: HC335 (peptide)
chain: CAAGAHWGVLAGNASASA
B19: HC2286 (peptide)
chain: CADMEVVTSTAGNASASA
B20: HC1932 (peptide)
chain: CATTPCSGSEAGNASASA
B21: FS-1124 (peptide)
chain: CAFGRRLRRRAGNASASA
B22: FS-106 (peptide)
chain: CAVRKRLRRRAGNASASA
B23: FS-1040 (peptide)
chain: CAPAHRHRRRAGNASASA
B24: FS-1624 (peptide)
chain: CACNHRNRRRAGNASASA
B25: FS-1131 (peptide)
chain: CAKKSRLRRRAGNASASA
B26: HC2580 (peptide)
chain: CASTPCSAHCAGNASASA
B27: HC1664 (peptide)
chain: CAIEECSQHLAGNASASA
B28: HC2208 (peptide)
chain: CAEVVTSWWVAGNASASA
B29: FS-270 (peptide)
chain: CALIDRFKRWAGNASASA
B30: HC367 (peptide)
chain: CALINTNGSWAGNASASA
B31: FS-1634 (peptide)
chain: CAKIARHYRWAGNASASA
B32: FS-370 (peptide)
chain: CAQHYRKKRWAGNASASA
B33: FS-49 (peptide)
chain: CALCGRYKRWAGNASASA
B34: HC1674 (peptide)
chain: CAKEECSQHLAGNASASA
B35: FS-2849 (peptide)
chain: CARYKRPGLPAGNASASA
B36: FS-2112 (peptide)
chain: CARYKRWRKHAGNASASA
B37: HC1039 (peptide)
chain: CALETFWAKHAGNASASA
B38: FS-2848 (peptide)
chain: CARYKRHFKLAGNASASA
B39: HC1846 (peptide)
chain: CATMPCSGSWAGNASASA
B40: FS-2547 (peptide)
chain: CARARRFCRDAGNASASA
B41: FS-1848 (peptide)
chain: CARARRPHFDAGNASASA
B42: FS-1683 (peptide)
chain: CARARRFSGLAGNASASA
B43: FS-2644 (peptide)
chain: CARARRFAQIAGNASASA
B44: FS-2648 (peptide)
chain: CARARRHAADAGNASASA
B45: FS-1455 (peptide)
chain: CAGCGRICRDAGNASASA

Target: furin, P09958
Test: furin cleavage Z-score vs untreated control; higher = more cleavage, active = 3.5 or more, inactive = 1 or less, 8 variable residues between constant flanks
Summary of the method: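 Abundance of DNA freed from bead-bound 8-mer peptide–cDNA fusions by purified furin was measured as sequencing read counts after PCR adapter tagging. Cutting ran 7.5, 15 or 30 min in 0.01 ml of 50 mM HEPES pH 7.5 with CaCl2 and NaCl at 1:10 enzyme:substrate. The cleavage Z-score expresses these log counts against furin-free reactions after lowess adjustment and median absolute deviation scaling.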

Chain of furin, P09958 (P09958 whole entry): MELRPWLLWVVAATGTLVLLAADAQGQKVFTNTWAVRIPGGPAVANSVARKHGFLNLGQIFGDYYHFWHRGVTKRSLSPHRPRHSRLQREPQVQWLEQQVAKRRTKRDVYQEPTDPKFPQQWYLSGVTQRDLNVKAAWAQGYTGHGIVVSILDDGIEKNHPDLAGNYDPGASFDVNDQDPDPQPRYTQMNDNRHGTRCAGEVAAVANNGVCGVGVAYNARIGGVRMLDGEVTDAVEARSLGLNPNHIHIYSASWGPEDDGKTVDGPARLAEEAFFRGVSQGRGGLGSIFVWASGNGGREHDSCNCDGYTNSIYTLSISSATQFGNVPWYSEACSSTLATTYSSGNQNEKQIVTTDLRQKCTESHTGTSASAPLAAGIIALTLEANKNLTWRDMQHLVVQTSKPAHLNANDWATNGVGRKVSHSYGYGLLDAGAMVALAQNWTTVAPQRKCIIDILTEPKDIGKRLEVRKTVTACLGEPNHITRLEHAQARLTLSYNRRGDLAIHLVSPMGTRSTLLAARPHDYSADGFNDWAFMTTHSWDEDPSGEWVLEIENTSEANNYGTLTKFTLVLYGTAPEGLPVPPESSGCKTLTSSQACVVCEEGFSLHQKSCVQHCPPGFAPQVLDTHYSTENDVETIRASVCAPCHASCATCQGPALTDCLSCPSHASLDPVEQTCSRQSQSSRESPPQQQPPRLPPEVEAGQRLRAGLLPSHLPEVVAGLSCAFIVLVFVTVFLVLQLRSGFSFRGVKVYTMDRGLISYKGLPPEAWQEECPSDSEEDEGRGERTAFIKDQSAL

Row | Sequence | furin cleavage Z-score (7.5 min) | furin cleavage Z-score (15 min) | furin cleavage Z-score (30 min)
1 | B1 | -1.45 (inactive) | -0.738 (inactive) | -1.76 (inactive)
2 | B2 | -1.02 (inactive) | -0.114 (inactive) | -1.53 (inactive)
3 | B3 | 3.85 (active) | 3.61 (active) | 5.54 (active)
4 | B4 | 4.67 (active) | 4.45 (active) | 7.05 (active)
5 | B5 | 0.188 (inactive) | -0.41 (inactive) | 0.301 (inactive)
6 | B6 | 1.57 | -0.476 (inactive) | -0.897 (inactive)
7 | B7 | 1.44 | 0.608 (inactive) | 0.598 (inactive)
8 | B8 | 11.3 (active) | 11.4 (active) | 9.18 (active)
9 | B9 | 1.79 | 2.03 | 4.9 (active)
10 | B10 | 0.647 (inactive) | 0.756 (inactive) | 1.52
11 | B11 | -1.56 (inactive) | -0.535 (inactive) | -0.967 (inactive)
12 | B12 | -0.899 (inactive) | -0.615 (inactive) | -0.153 (inactive)
13 | B13 | 0.613 (inactive) | 1.42 | 0.711 (inactive)
14 | B14 | -0.528 (inactive) | -0.292 (inactive) | 0.376 (inactive)
15 | B15 | 0.374 (inactive) | 0.297 (inactive) | -0.621 (inactive)
16 | B16 | -1.35 (inactive) | -2.06 (inactive) | 0.0597 (inactive)
17 | B17 | 1.5 | -1.3 (inactive) | 0.318 (inactive)
18 | B18 | -0.197 (inactive) | -0.687 (inactive) | 0.539 (inactive)
19 | B19 | 0.448 (inactive) | -0.986 (inactive) | 0.706 (inactive)
20 | B20 | -1.03 (inactive) | -0.656 (inactive) | -0.208 (inactive)
21 | B21 | 3.43 | 6.37 (active) | 4.4 (active)
22 | B22 | 5.39 (active) | 6.32 (active) | 5.13 (active)
23 | B23 | 8.92 (active) | 11.7 (active) | 8.95 (active)

Row | Sequence | furin cleavage Z-score (7.5 min) | furin cleavage Z-score (15 min) | furin cleavage Z-score (30 min)
24 | B24 | 5.53 (active) | 5.63 (active) | 6.25 (active)
25 | B25 | 0.949 (inactive) | 0.557 (inactive) | 0.0179 (inactive)
26 | B26 | 0.205 (inactive) | 1.68 | 0.424 (inactive)
27 | B27 | 0.463 (inactive) | 0.93 (inactive) | 0.504 (inactive)
28 | B28 | -0.678 (inactive) | 0.21 (inactive) | -0.507 (inactive)
29 | B29 | 8.5 (active) | 9.49 (active) | 10.6 (active)
30 | B30 | 1.08 | -2.18 (inactive) | 0.0661 (inactive)
31 | B31 | 0.349 (inactive) | 0.374 (inactive) | 2.69
32 | B32 | 7.9 (active) | 8.78 (active) | 9.04 (active)
33 | B33 | 9.62 (active) | 12 (active) | 10.7 (active)
34 | B34 | 0.0836 (inactive) | -0.555 (inactive) | 1.98
35 | B35 | -0.56 (inactive) | 0.396 (inactive) | 1.9
36 | B36 | 4.44 (active) | 6.03 (active) | 5.36 (active)
37 | B37 | -0.932 (inactive) | -0.375 (inactive) | 0.0766 (inactive)
38 | B38 | 1.05 | 2.24 | 5.27 (active)
39 | B39 | -0.28 (inactive) | -1.3 (inactive) | -0.468 (inactive)
40 | B40 | 11.3 (active) | 11.2 (active) | 8.57 (active)
41 | B41 | -1.25 (inactive) | -0.201 (inactive) | 0.259 (inactive)
42 | B42 | -0.486 (inactive) | -0.258 (inactive) | 0.853 (inactive)
43 | B43 | 1.75 | 2.84 | 5.09 (active)
44 | B44 | 12.4 (active) | 14.4 (active) | 8.89 (active)
45 | B45 | 1.57 | 3.73 (active) | 3.06
